Source: PubChem BioAssay (National Center for Advancing Translational Sciences (NCATS))
This is a sample that favours compounds with a hit; in the whole collection about 3.8% have one here.
MBNL1-CUG inh = qHTS Assay for Inhibitors of MBNL1-poly(CUG) RNA binding; Potency, µM (titrated, usually from 57.5 µM), for the others: at the highest dose activity change, negative = inhibition, actives largely listed as inhibitors; 280,000 tested, 0.036% active; TR-FRET MBNL1-His/biotin-(CUG)12 binding, 665/545 ratio; Muscleblind-like protein 1 (Homo sapiens), Q9NR56; active means well fitted inhibition curve with a large enough effect in the signal ratio, with a control signal flat, not every such curve was filed as active; inconclusive means small, poorly fitted or top-dose-only effect, or effect the other way, or a change in a side signal; inactive means no such curve, though single readings can be large or run the other way; the % refers to the signal ratio; further: potency means the concentration at half of the fitted maximal effect; on the % scale 0 is the no-effect control and ±100 the full control effect
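MBNL1-His + Biotin-(CUG)12, cpd titration 92 nM–58 uM; Tb anti-His Ab 0.055 ng/ul, SA-XL665 5 nM (final); 60 min RT; ratiometric 665/545 nm, Ex 340 nm; normalized to buffer and full-complex controls.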
hERG WT inh = qHTS for Inhibitors of KCHN2 3.1: Wildtype qHTS; 340,000 tested, 0.37% active; activity change, % at 1.84 µM; U2OS, BacMam KCNH2, thallium flux FluxOr; active compounds read low; Voltage-gated inwardly rectifying potassium channel KCNH2 (Homo sapiens), Q12809;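 active means maximum activity change below -70%; inconclusive means maximum activity change between -70% and -50%; inactive means maximum activity change above -50%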; further: on the % scale 0 is the no-effect control and ±100 the full control effect
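U2OS cells transduced with wild-type KCNH2 virus are loaded with FluxOr dye for 45 min, and thallium flux is measured in kinetic reads before and after stimulation buffer. Rate constants are normalized to DMSO controls.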
PLK1 PBD inh = qHTS for Inhibitors of PLK1-PDB (polo-like kinase 1 - polo-box domain): Primary Screen. 360,000 tested, 2.8% active. AID 720504, 2013. Potency, µM, for inactives: max response, negative = inhibition, usual class: inhibitors. Plk1 PBD binding of FITC phosphopeptide, fluorescence polarization. Serine/threonine-protein kinase PLK1 (Homo sapiens), P53350; further: potency means the concentration at half of the fitted maximal effect; series mostly up to about 57 µM; on the % scale 0 is the no-effect control and ±100 the full control effect; nearly all actives have a fitted effect of over 65% in size
KCNH2 3.1 block = qHTS for Inhibitors of KCHN2 3.1: Mutant qHTS; U2OS KCNH2 3.1, thallium flux FluxOr; active compounds read low; activity change, % (tested at about 1.8 µM); 340,000 tested, 0.95% active; AID 720553, 2013;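 active means maximum activity change below -70%; inconclusive means maximum activity change from -70% to -50%; inactive means maximum activity change above -50%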;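 further: thallium influx rate constant from kinetic fluorescence after stimulation buffer; on the % scale 0 is the no-effect control and ±100 the full control effect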
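Kinetic fluorescence (2 min after stimulation buffer) measures Tl+ influx through KCNH2 3.1 expressed by viral transduction in U2OS cells; the rate constant is normalized against DMSO controls serving as positive and negative references.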
CBFb-RUNX1 inh = qHTS Assay for Compounds Blocking the Interaction Between CBF-beta and RUNX1 for the Treatment of Acute Myeloid Leukemia | Runt-related transcription factor 1 (Homo sapiens) + Core-binding factor subunit beta … | AlphaScreen CBFb-His/RUNX1-biotin binding, biochemical | Potency, µM (highest dose often 59.8 µM), without a hit: at the highest dose activity, negative = inhibition, hits mostly inhibitors | 230,000 tested, under 10 active | AID 1477, 2009; further: % of control where 0% means no effect
Target sequence (Q01196 whole entry, looked up): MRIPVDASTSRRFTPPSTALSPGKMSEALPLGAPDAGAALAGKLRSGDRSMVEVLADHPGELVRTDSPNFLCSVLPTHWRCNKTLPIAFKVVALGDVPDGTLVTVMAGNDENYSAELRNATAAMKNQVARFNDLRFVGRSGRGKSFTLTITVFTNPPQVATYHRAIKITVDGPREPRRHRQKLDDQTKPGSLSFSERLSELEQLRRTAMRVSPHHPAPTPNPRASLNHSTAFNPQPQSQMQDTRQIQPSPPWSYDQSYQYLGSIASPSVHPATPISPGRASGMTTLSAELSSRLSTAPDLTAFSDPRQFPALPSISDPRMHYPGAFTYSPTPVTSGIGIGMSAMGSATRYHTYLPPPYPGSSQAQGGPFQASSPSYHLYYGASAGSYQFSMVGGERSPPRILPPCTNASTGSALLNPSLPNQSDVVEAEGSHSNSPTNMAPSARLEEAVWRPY
Target sequence (Q13951 whole entry, looked up): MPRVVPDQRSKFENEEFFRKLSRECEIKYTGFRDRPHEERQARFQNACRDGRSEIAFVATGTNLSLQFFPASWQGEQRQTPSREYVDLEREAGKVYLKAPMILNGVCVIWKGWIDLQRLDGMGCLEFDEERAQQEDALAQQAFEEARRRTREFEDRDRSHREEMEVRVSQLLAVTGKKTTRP
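Interaction loss through any mechanism counts as activity. Pre-formed complex of His-CBF-beta and biotin-RUNX1 (30 nM apiece) is incubated with compound 15 min, then with 50 ng nickel and 50 ng streptavidin beads for 90 min before AlphaScreen detection.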
VDR inhibitor = Inhibitors of the vitamin D receptor (VDR): qHTS | Vitamin D3 receptor (Homo sapiens), P11473 | VDR-SRC2-3 peptide fluorescence polarization, 2 h | Potency, µM, without a hit: max response, negative = inhibition, most hits filed as inhibitors | 400,000 tested, 0.93% active | AID 504847, 2011; further: potency means the concentration at half of the fitted maximal effect; on the % scale 0 is the no-effect control and ±100 the full control effect
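Fluorescence polarization assay measuring small-molecule disruption of VDR binding to the coregulator peptide SRC2-3. Compounds were pin-transferred (23 nl) into the reagent mix and incubated 2 h at room temperature before reading.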
MBNL1 TRFRET = qHTS Assay for Inhibitors of MBNL1-poly(CUG) RNA binding: Initial hit validation from the primary screen; 140 tested, 50% active; TR-FRET MBNL1-His / biotin-(CUG)12 binding, 60 min; Potency, µM (titrated, usually from 57.6 µM), without a hit: at the top dose activity change, negative = inhibition, most hits filed as inhibitors; shares compounds with MBNL1-CUG inh
MBNL1 AlphaScrn = qHTS Assay for Inhibitors of MBNL1-poly(CUG) RNA binding: Initial hit validation in AlphaScreen assay for MBNL1-(CUG)12 binding; shares compounds with MBNL1-CUG inh; AlphaScreen MBNL1-His / biotin-(CUG)12 binding; Potency, µM (top dose mostly 57.7 µM), inactives show at the highest dose activity, negative = inhibition, usual class: inhibitors; 140 tested, 30% active; AID 493205, 2011
Menin-MLL HTRF = qHTS Assay for Inhibitors of MBNL1-poly(CUG) RNA binding: Counterscreen HTRF assay. AID 651843, 2012. 120 tested, 20% active. His-Menin/biotin-MLL peptide TR-FRET counterscreen. Potency, µM (titrated, usually from 57.6 µM), for inactives: at the highest dose activity, negative = inhibition, usual class: inhibitors. shares compounds with MBNL1-CUG inh
Numbers without * were called inactive; [ ] = dose if it differs, or a comment. Unless noted, the call rests on the fitted dose curve; in most records, active means well fitted curve in the direction sought with a large enough effect; inconclusive means small, poorly fitted or top-dose-only effect, or another doubt; inactive means no such curve, though single readings can be large; an effect the other way counts as inactive or inconclusive.

For CS(=O)(=O)CC[C@@H](C(=O)NCCc1ccccc1)N1Cc2ccccc2C1=O the results were VDR inhibitor -7.4%.
C[C@@H]1NC(=O)[C@@H](N)CNC(=O)[C@H](C2CCNC(N)=N2)NC(=O)/C(=C/NC(N)=O)NC(=O)[C@H](CNC(=O)C[C@@H](N)CCCN)NC1=O (stereo partly specified) was read as Menin-MLL HTRF -11.0%.
Screening Cc1cccc(NC(=O)c2oc3ccccc3c2NC(=O)c2cc(=O)c3cc(Cl)ccc3o2)c1 returned VDR inhibitor 18.8%.
NCCCC(N)CC(=O)NC1CNC(=O)C(C2CC(O)N=C(N)N2)NC(=O)/C(=C/NC(N)=O)NC(=O)C(CO)NC(=O)C(CO)NC1=O (stereo unspecified) was read as VDR inhibitor 2.4%, MBNL1 TRFRET inconclusive and MBNL1 AlphaScrn inconclusive.
For CC(=O)c1cccc(NC(=O)Cn2c(C)c3cnn(-c4ccccc4)c(=O)c3c2C)c1 the results were VDR inhibitor -6.1%.
COc1ccccc1N1CCN(C(CNC(=O)C(=O)NCCc2ccccc2)c2cccnc2)CC1 (stereo unspecified) was read as VDR inhibitor 1.3%.
`O=C(/C=C/c1cccs1)Nc1scc(-c2ccccc2)c1C(=O)O` gave hERG WT inh -2.7, PLK1 PBD inh inconclusive, KCNH2 3.1 block 4.9, CBFb-RUNX1 inh -9.5%, VDR inhibitor -6.8%, MBNL1 TRFRET 20.6µM*, MBNL1 AlphaScrn 13µM* and Menin-MLL HTRF 9.7%.
Screening COc1ccc(N2CCN(CC(=O)Nc3ccc(-n4cnnn4)cc3)CC2)cc1 returned MBNL1-CUG inh -6.9%, hERG WT inh -4.5, PLK1 PBD inh -3.7%, KCNH2 3.1 block -5.1, CBFb-RUNX1 inh 2.3%, VDR inhibitor 1.2%, MBNL1 TRFRET -0.5%, MBNL1 AlphaScrn inconclusive and Menin-MLL HTRF 1.5%.
For CC(C)N=c1scc(-c2ccco2)n1/N=C/c1ccc(O)c(O)c1 the results were MBNL1-CUG inh 6.9%, hERG WT inh 2.9, PLK1 PBD inh -13.6%, KCNH2 3.1 block 0.2, CBFb-RUNX1 inh inconclusive and VDR inhibitor 1.6%.
COC(=O)c1cc(=O)nc2sc3cc(OC)ccc3n12 was read as MBNL1-CUG inh -4.6%, hERG WT inh 2.2, PLK1 PBD inh -11.8%, KCNH2 3.1 block -10.6, CBFb-RUNX1 inh 16.8% and VDR inhibitor 17.8%.
`O=C(N/N=C/c1ccc2c(c1)OCO2)c1cc(-c2ccc(F)cc2)nc2ccccc12` gave MBNL1-CUG inh -8.4%, hERG WT inh -5.1, PLK1 PBD inh -6.3%, KCNH2 3.1 block 6.7, CBFb-RUNX1 inh 1.0% and VDR inhibitor -10.6%.
`CCN(CC)CCOC(=O)C(c1ccccc1)c1ccccc1` gave MBNL1-CUG inh 14.7%, hERG WT inh 25.2, PLK1 PBD inh -4.5%, KCNH2 3.1 block -20.4, CBFb-RUNX1 inh 6.9% and VDR inhibitor -15.1%.
Screening COCCNC(=O)C(c1cccs1)N(C(=O)Cn1nnc2ccccc21)c1ccc(OC)cc1 (stereo unspecified) returned MBNL1-CUG inh 28.2µM*, hERG WT inh 2.1, PLK1 PBD inh -28.5%, KCNH2 3.1 block 27.1, CBFb-RUNX1 inh 0.1%, VDR inhibitor -9.6%, MBNL1 TRFRET -3.6%, MBNL1 AlphaScrn -11.2% and Menin-MLL HTRF 2.1%.
For CCOC(=O)CCCCC(=O)c1[nH]c(=O)[nH]c1CSc1nc(C)cc(=O)[nH]1 the results were MBNL1-CUG inh 1.78µM*, hERG WT inh -2.8, PLK1 PBD inh -16.4%, KCNH2 3.1 block -21.1, CBFb-RUNX1 inh -23.9%, VDR inhibitor -3.7%, MBNL1 TRFRET 0.517µM*, MBNL1 AlphaScrn 0.073µM* and Menin-MLL HTRF 3.66µM*.
Screening CC(=O)OCc1cnc(C)c2oc(=O)c(C(=O)Nc3cc(F)ccc3C)cc12 returned VDR inhibitor -8.0%.
Screening CCOC(=O)CCCCC(=O)c1[nH]c(=O)[nH]c1C[n+]1ccccc1 returned MBNL1-CUG inh 31.6µM*, CBFb-RUNX1 inh -8.4%, MBNL1 TRFRET 16.3µM*, MBNL1 AlphaScrn 3.26µM* and Menin-MLL HTRF inconclusive.
Cn1nccc1NC(=O)Nc1cccc(Cl)c1 was read as MBNL1-CUG inh 31.6µM*, hERG WT inh -3.2, PLK1 PBD inh 5.3%, KCNH2 3.1 block -2.7, CBFb-RUNX1 inh 9.2%, VDR inhibitor -4.7%, MBNL1 TRFRET inconclusive, MBNL1 AlphaScrn inconclusive and Menin-MLL HTRF 32.6µM*.
O=C1OC(c2ccccc2)(c2ccccc2)c2ccccc21 was read as hERG WT inh -44.7, PLK1 PBD inh -2.8%, KCNH2 3.1 block -39.9 and VDR inhibitor -18.1%.
Cc1ccccc1OCCN1CCC(Cc2ccccc2)CC1 was read as MBNL1-CUG inh -4.8%, hERG WT inh -9.4, PLK1 PBD inh -4.1%, KCNH2 3.1 block -0.4, CBFb-RUNX1 inh 6.4% and VDR inhibitor -10.4%.
